Reference: PubChem BioAssay (NCATS)
Unmarked numbers belong to inactive results. Results filed as inconclusive are left out. A call without a number means that no potency is given here. Calls of active or inactive are those of the source. Unless noted, the call rests on the fitted dose curve; in most records, active means well fitted curve in the direction sought with a large enough effect; inconclusive means small, poorly fitted or top-dose-only effect, or another doubt; inactive means no such curve, though single readings can be large; an effect the other way counts as inactive or inconclusive.

Tests used:
[1] = P-glycoprotein substrates identified in KB-3-1 adenocarcinoma cell line, qHTS therapeutic library screen (AID 1346986); further: nearly all actives have a fitted effect of over 60% in size
Summary of the method: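 Viability read by CellTiter-Glo after 72 h compound exposure in dose-response of KB-3-1 and KB-8-5-11 (P-gp-high) cells. Hits needed AC50 < 10 uM, >50% maximum response and curve class -1.1 to -2.4. Cherry-picks retested ± tariquidar, including pcDNA/MDR-19 HEK-293 pair.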

[2] = P-glycoprotein substrates identified in KB-8-5-11 adenocarcinoma cell line, qHTS therapeutic library screen (AID 1346987); further: nearly all actives have a fitted effect of over 65% in size; on activity change, negative = cytotoxicity: series mostly up to about 44 µM
Summary of the method: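 Luminescence from CellTiter-Glo, read 5 min after addition, quantified survival of KB-8-5-11 (P-gp-overexpressing) cells exposed to compounds for 72 h. AC50 was derived from concentration-response curves.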

[3] = target: Peroxisome proliferator-activated receptor alpha (Homo sapiens) (UniProt Q07869); experiment: qHTS assay for small molecule agonists of the peroxisome proliferator-activated receptor alpha (PPARalpha) signaling pathway (AID 651778); conditions: PathHunter PPARalpha complementation, chemiluminescence, 6 h; active compounds read high
Peroxisome proliferator-activated receptor alpha (Homo sapiens), sequence (Q07869 whole entry, looked up): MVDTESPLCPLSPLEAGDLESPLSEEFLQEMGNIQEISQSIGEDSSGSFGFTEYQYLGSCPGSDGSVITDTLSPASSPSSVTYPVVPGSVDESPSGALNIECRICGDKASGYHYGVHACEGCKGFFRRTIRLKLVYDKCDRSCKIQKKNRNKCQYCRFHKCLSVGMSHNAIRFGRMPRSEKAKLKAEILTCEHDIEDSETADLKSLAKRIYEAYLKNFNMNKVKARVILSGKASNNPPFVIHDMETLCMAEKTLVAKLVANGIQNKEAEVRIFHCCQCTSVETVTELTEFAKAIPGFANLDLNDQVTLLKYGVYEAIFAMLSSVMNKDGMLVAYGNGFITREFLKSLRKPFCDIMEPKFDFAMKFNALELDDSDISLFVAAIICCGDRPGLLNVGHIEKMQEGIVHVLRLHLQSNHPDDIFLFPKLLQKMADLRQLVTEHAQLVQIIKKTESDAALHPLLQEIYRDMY
Summary of the method: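 Chemiluminescence from complemented enzyme reported PPARalpha activation in cells after 6 hr of compound treatment at 37 C. The detection reagent was incubated for 60 min at room temperature, and compounds were scored as agonists.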

[4] = target: Nuclear receptor ROR-gamma (Homo sapiens) (UniProt P51449); experiment: qHTS assay for small molecule antagonists of the retinoid-related orphan receptor gamma (ROR-gamma) signaling pathway (AID 651802);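 further: CHO cells with doxycycline-induced ROR-gamma expression; series mostly up to about 92 µM; nearly all actives have a fitted effect of over 60% in size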
Nuclear receptor ROR-gamma (Homo sapiens), sequence (P51449 whole entry, looked up): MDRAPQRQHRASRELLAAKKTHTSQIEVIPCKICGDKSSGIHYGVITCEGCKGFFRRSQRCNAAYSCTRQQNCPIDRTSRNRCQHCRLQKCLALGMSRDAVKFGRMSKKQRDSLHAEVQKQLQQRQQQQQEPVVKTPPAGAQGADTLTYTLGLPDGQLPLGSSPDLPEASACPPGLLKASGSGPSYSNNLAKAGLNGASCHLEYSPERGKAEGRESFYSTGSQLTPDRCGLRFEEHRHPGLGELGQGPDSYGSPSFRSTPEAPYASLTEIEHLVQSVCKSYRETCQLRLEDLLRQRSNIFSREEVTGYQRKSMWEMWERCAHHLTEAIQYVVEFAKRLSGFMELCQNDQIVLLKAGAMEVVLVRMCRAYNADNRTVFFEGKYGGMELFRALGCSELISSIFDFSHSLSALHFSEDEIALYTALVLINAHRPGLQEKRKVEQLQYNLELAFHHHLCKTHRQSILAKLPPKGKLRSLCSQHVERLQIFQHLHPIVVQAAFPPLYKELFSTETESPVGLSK
Summary of the method: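 Steps: cells dispensed; compound or DMSO transferred by pin tool; doxycycline added to induce the ROR response element-driven luciferase; plates held 16hr at 37C; ONE-Glo added and luminescence measured.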

[5] = qHTS assay for small molecule agonists of the antioxidant response element (ARE) signaling pathway measured by Nrf2-dependant transcriptional activity (AID 720636; active means well fitted curve in the direction sought with a large enough effect in the repeat runs; an effect the other way counts as inactive or inconclusive;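 further: HepG2 cells with an ARE-driven luciferase reporter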)
Summary of the method: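 First, ARE-luc HepG2 cells attached for 6 hr at 37 C in 1% dialyzed FBS medium. Next, compound or DMSO was added and incubated 16 hr. Finally, ONE-Glo reagent was added and luminescence measured after 30 min.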

[6] = qHTS assay for small molecule antagonists of the retinoid-related orphan receptor gamma (ROR-gamma) signaling pathway - cell viability counter screen (AID 720652; active means well fitted curve in the direction sought with a large enough effect in the repeat runs; an effect the other way counts as inactive or inconclusive;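 further: CHO reporter cells with doxycycline-induced ROR-gamma expression; series mostly up to about 92 µM; compound exposure lasted 16 hr before ATP read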)
Summary of the method: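 Steps: seed CHO cells bearing TET-inducible ROR and ROR response element-luciferase; rest 5 hr at 37 C; add compound, then doxycycline; incubate 16 hr; add CellTiter-Glo and read luminescence as ATP-based viability.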

[7] = qHTS assay for small molecule agonists of the antioxidant response element (ARE) signaling pathway measured by Nrf2-dependant transcriptional activity - cell viability counter screen (AID 720653; active means well fitted curve in the direction sought with a large enough effect in the repeat runs; an effect the other way counts as inactive or inconclusive); conditions: ARE-bla HepG2 viability, CellTiter-Glo ATP luminescence, 16 h; active compounds read low
Summary of the method: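 Cytotoxicity counter screen: intracellular ATP quantified by CellTiter-Glo luminescence in the same ARE-bla HepG2 plates, after 16 h compound exposure and a 2 h beta-lactamase substrate step.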

[8] = qHTS assay for cell viability of HEK293 cells (AID 743288); conditions: ATP luminescence (CellTiter-Glo), 18 h, active compounds read low; further: nearly all actives have a fitted effect of over 50% in size
Summary of the method: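 Steps: plate 2,000 parental HEK293 cells per well; incubate ≥5 h, 37 C; add compounds in DMSO; incubate 18 h, 37 C; add CellTiter-Glo; wait 30 min at room temperature; read luminescence.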

[9] = qHTS assay for cell viability of the p53RE-bla HCT-116 cell line (AID 743292); further: nearly all actives have a fitted effect of over 55% in size
Summary of the method: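 Quantitative high-throughput format: compounds in DMSO were pinned onto p53RE-bla HCT-116 cells (4,000/well) and incubated 16 h at 37 C. Total intracellular ATP, read by CellTiter-Glo luminescence, reflects viable cell number.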

NC(=O)[C@H](Cc1ccccc1)NC(=O)[C@H](CCCN=C(N)N)NC(=O)C12CC3CC(CC(C3)C1)C2
outcome [1]: inactive [at 9.29 µM]
outcome [2]: inactive [at 9.29 µM]

CC1(C)Oc2ncnc(N)c2N=C1c1ccc(C2CCC(CC(=O)O)CC2)cc1 (stereo unspecified)
Potency [1]: inactive
Potency [2]: inactive

OC[C@@]1(O)CO[C@@H](OC[C@H]2O[C@@H](OCc3ccccc3)[C@H](O)[C@@H](O)[C@@H]2O)[C@@H]1O
Potency [1]: inactive
Potency [2]: inactive

C/C=C/C=C/C=C/C(=O)O[C@@H]1C=C(CO)[C@](O)(CO)[C@@]2(C)CCCC(C)(C)[C@H]12
Potency [1]: inactive
Potency [2]: inactive

FC(F)(F)Oc1ccc(-c2ccc3nnc(C(F)(F)F)n3c2)cc1
Potency [1]: inactive
Potency [2]: inactive

C[C@H](/C=C/[C@@]1(O)[C@H](C)CC(=O)CC1(C)C)O[C@@H]1O[C@H](CO[C@@H]2OC[C@@H](O)[C@H](O)[C@H]2O)[C@@H](O)[C@H](O)[C@H]1O
Potency [1]: inactive
Potency [2]: inactive

COc1ccc(CCC(=O)c2c(O)cc(O[C@@H]3O[C@H](CO)[C@@H](O)[C@H](O)[C@H]3O[C@@H]3O[C@@H](C)[C@H](O)[C@@H](O)[C@H]3O)cc2O)cc1O
max response [3]: 0.724%
outcome [4]: inactive
outcome [5]: inactive
outcome [6]: inactive
max response [7]: -0.966%
max response [8]: -4.69%
outcome [9]: inactive

Cc1c(C)c(NCC(=O)N(C)C2CCN(Cc3ccc(C(N)=O)cc3)CC2)c(C)c(C)c1N
Potency [2]: inactive

COc1c(O)cc2c(c1O)C(=O)O[C@H](C)[C@H]2O
Potency [2]: inactive

CC1=C2C(=O)C=C(CO)C2C2OC(=O)C(CS(=O)(=O)O)C2C(OC(=O)Cc2ccc(O)cc2)C1 (stereo unspecified)
Potency [2]: inactive

C=CCC/C=C/C#CCCCCCCCC[C@H]1C(=O)O[C@H](C)[C@@H]1O
Potency [2]: inactive

O=C(CC1CC(c2ccc(F)cc2F)=NO1)N1CCOCC1 (stereo unspecified)
Potency [2]: inactive

CCNC(=O)C1CC(F)(c2ccc(CN3CCCC3)c(F)c2)C1 (stereo unspecified)
Potency [2]: inactive

CC1=C[C@@H]2[C@H]3[C@@H]4O[C@@](C)(CC[C@H]4O)[C@H]3CC(=O)[C@]23C(=O)N[C@@H](CC(C)C)[C@@H]3[C@@H]1C
Potency [2]: inactive

C/C(=C/CO)CC[C@H]1[C@]2(C)C[C@H](O)CC(C)(C)[C@H]2CC[C@]1(C)O
Potency [2]: inactive

CC1(C)CC[C@]2(C(=O)O)CC[C@]3(C)C(=CCC4[C@@]5(C)C[C@@H](O)[C@H](O)[C@](C)(CO)C5CC[C@]43C)[C@@H]2[C@@H]1O (stereo partly specified)
Potency [2]: inactive

CC1CCC23COC(=O)C2=CC(O)CC3C1(C)CCc1ccoc1 (stereo unspecified)
Potency [2]: inactive

CC(C)CC(=O)OC[C@@]1(O)C[C@@]23CC[C@H]4[C@@](C)(CCC[C@@]4(C)C(=O)O)[C@@H]2CC[C@@H]1C3
Potency [2]: inactive

CC(=O)O[C@@H](C[C@@H]1C=C(C)C(=O)O1)[C@H](C)[C@H]1CCC2[C@@]3(C)CC[C@H](O[C@@H]4O[C@H](CO)[C@@H](O)[C@H](O)[C@H]4O[C@@H]4O[C@@H](C)[C@H](O)[C@@H](O)[C@H]4O)C(C)(C)C3CC[C@@]2(C)[C@@]12COC(=O)C2 (stereo partly specified)
activity change, negative = cytotoxicity [2]: -0.38% [at 9.29 µM]

C=C1C(=O)O[C@@H]2CC(C)=C([C@@H](C)CCCOC(C)=O)[C@@H](O)[C@H]12
Potency [2]: inactive

CCOc1nc2c(N)ncnc2n1CC
Potency [2]: inactive

CCC(CC)CC1(C(=O)Nc2ccccc2SC(=O)C(C)C)CCCCC1
Potency [2]: inactive

CC(=O)OCC(Cc1ccccc1)NC(=O)C(Cc1ccccc1)NC(=O)c1ccccc1 (stereo unspecified)
Potency [2]: inactive

COc1cc(-c2ccc(O)cc2)c(OC)c(O)c1C1=CC(=O)OC1CC(=O)O (stereo unspecified)
Potency [2]: inactive

C/C=C/C=C/C1=C2C(=O)C3(C)C4C(C(=O)CC(O)/C=C/C)=C(O1)C1(C)C2C2(C)OC1(O)C4(C)OC23O (stereo unspecified)
Potency [2]: inactive

COc1ccc(/C=C/C(=O)O[C@@H]2[C@@H](OC(C)=O)[C@@H](OC(C)=O)[C@H](O[C@H]3[C@@H]4C=CO[C@@H](O[C@@H]5O[C@H](CO)[C@@H](O)[C@H](O)[C@H]5O)[C@@H]4[C@@]4(CO)O[C@@H]34)O[C@H]2C)cc1
Potency [2]: inactive

Cc1occc1C(=O)n1ccnc1
Potency [2]: inactive

C[C@@H]1CC[C@]2(C(=O)O)CC[C@]3(C)C(=CCC4[C@@]5(C)C[C@@H](O)[C@H](O)[C@@](C)(CO)C5CC[C@]43C)C2[C@H]1C (stereo partly specified)
Potency [2]: inactive

C/C=C(/C)C(=O)O[C@H]1C[C@]2(C)O[C@@H]2[C@@H](OC(C)=O)[C@@]2(C)CC[C@@](O)(C(C)C)[C@H]12
Potency [2]: inactive

CC1(C)CC[C@]2(C(=O)O[C@@H]3O[C@H](CO)[C@@H](O)[C@H](O)[C@H]3O)CC[C@]3(C)C(=CCC4[C@@]5(C)C[C@H](O)[C@H](O[C@@H]6O[C@H](C(=O)O)[C@@H](O)[C@H](O)[C@H]6O)[C@@](C)(CO)C5CC[C@]43C)C2C1 (stereo partly specified)
activity change, negative = cytotoxicity [2]: -7.52% [at 9.29 µM]

CC(=O)OC[C@]12[C@H](OC(C)=O)[C@H](OC(=O)c3ccccc3)[C@@H]3[C@@H](OC(C)=O)[C@]1(OC3(C)C)[C@H](C)C[C@H](OC(=O)c1ccccc1)[C@@H]2OC(=O)c1ccccc1
Potency [2]: inactive

COc1cc(/C=C/C(=O)O[C@H]2[C@H](O)[C@@H](CO)O[C@@]2(CO)O[C@H]2O[C@H](CO)[C@@H](O)[C@H](O)[C@H]2O)cc(OC)c1O
Potency [2]: inactive

O=C(OC[C@H]1O[C@H](O[C@H]2CO[C@H](CO)[C@@H](O)[C@@H]2O)[C@H](O)[C@@H](O)[C@H]1O)c1ccccc1
Potency [2]: inactive

CCC(C)/C=C(C)/C=C/C(=O)C1CCC(O)C(C)(O)C1=O (stereo unspecified)
Potency [2]: inactive
